Assay outcomes deposited in PubChem BioAssay by National Center for Advancing Translational Sciences (NCATS).
DT40 TDP1 CPT = DT40-hTDP1 cell growth loss with CPT; chicken DT40 Tdp1-/-;hTDP1 cells + 20 nM CPT, ATP luminescence, 48 h; Potency, µM (series often up to 46.2 µM), actives largely listed as inhibitors; actives 12% (n = 420,000); further: nearly all actives have a fitted effect of over 55% in size
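Cell growth measured by CellTiter-Glo luminescence after a minimum 48 h, 37 C compound exposure with 20 nM CPT in Tdp1-knockout DT40 cells stably expressing hTDP1, seeded 400/well; qHTS titration format.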
HT1080NT lethal = kills 2HG-producing HT-1080-NT fibrosarcoma cells; HT-1080-NT fibrosarcoma viability, CellTiter-Glo ATP luminescence, 48 h; Potency, µM (highest dose often 46.1 µM), usual class: cytotoxic; actives 1.6% (n = 360,000); AID 686970;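 further: NT is the 2HG producing partner of a matched IDH1 knockdown line; nearly all actives have a fitted effect of over 55% in size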
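Read-out is CellTiter-Glo luminescence after 10 minutes at room temperature, following 48 hours' compound treatment of HT-1080-NT cells (750 cells/well, RPMI, 5% FBS, 37 degrees C).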
TDP1 cell noCPT = qHTS for Inhibitors of human tyrosyl-DNA phosphodiesterase 1 (TDP1): qHTS in cells in absence of CPT; DT40 Tdp1-/- hTDP1 cells, no CPT, ATP luminescence, 48 h; Potency, µM (doses to about 46.2 µM), hits mostly inhibitors; actives 15% (n = 420,000); AID 686978, 2013; further: nearly all actives have a fitted effect of over 55% in size
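Growth kinetics read by CellTiter-Glo luminescence after ≥48 hr at 37 °C. Cells: DT40 Tdp1-/- stably carrying human TDP1, 400 per well, compound exposure in the absence of CPT (DMSO vehicle).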
HT1080 IDH1KD tx = kills HT-1080 cells with IDH1 knockdown; HT-1080 IDH1 knockdown viability, ATP luminescence, 48 h; Potency, µM (doses to about 46.1 µM), actives largely listed as cytotoxic; actives 2% (n = 360,000)
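Knockdown cells (IDH1KD HT-1080) received compounds 2 h after plating at 750 cells/well and were kept 48 h at 37 °C in 5% FBS RPMI. A CellTiter-Glo luminescence read gave % activity for curve fitting.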
IL-1B inflam inh = inflammasome signaling inhibition, IL-1 beta readout; THP-1 LPS/ATP IL-1B secretion, AlphaLISA, 16 h; stronger effect = lower value; actives 4.7% (n = 360,000); AID 743279; activity change, % at 57.5 µM; in the data active means activity change below about -50%; inconclusive means mostly about -30% to -49%
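THP-1 cells pretreated 1 hr with compounds (up to 57.5 uM final), then stimulated with LPS (250 ng/mL final) plus ATP (1.25 mM final); secreted IL-1B measured by AlphaLISA after 16 hr, decreased signal indicating inhibition.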
Each line names hits and unclear results; the compound was inactive in the other large screens. Most compounds without a hit are left out; they make up all but 19% or so of the library. Unless noted, the call rests on the fitted dose curve; in most records, active means well fitted curve in the direction sought with a large enough effect; inconclusive means small, poorly fitted or top-dose-only effect, or another doubt; inactive means no such curve, though single readings can be large; an effect the other way counts as inactive or inconclusive.

O=C(CSCc1ccc(Cl)cc1)N1CCOCC1	none
COc1cccc(NC(=O)Cn2c(=O)n(CCCC(=O)NCc3ccc4c(c3)OCO4)c(=O)c3ccccc32)c1	none (no result: HT1080NT lethal, HT1080 IDH1KD tx, IL-1B inflam inh)
Cc1ccc(NC(=S)N(CCCN2CCN(C)CC2)Cc2cccs2)cc1	none
COc1ccccc1NC(=O)C(=O)/C=C(\O)c1ccccc1	DT40 TDP1 CPT 14.6µM, TDP1 cell noCPT 14.6µM (no result: IL-1B inflam inh)
Cc1ccnn1-c1ccc(C(=O)NCc2ccccc2CN2CCOCC2)cc1	DT40 TDP1 CPT 21µM, TDP1 cell noCPT 18µM
COc1cc2ccccc2cc1C(=O)Nc1ccc2oc(-c3cc(Br)ccc3Cl)nc2c1	DT40 TDP1 CPT inconclusive (no result: HT1080NT lethal, HT1080 IDH1KD tx, IL-1B inflam inh)
O=[N+]([O-])c1ccc(N2CCN(c3ccc([N+](=O)[O-])cc3CO)CC2)c(CO)c1	DT40 TDP1 CPT 2.3µM, TDP1 cell noCPT 2.9µM
Cc1ccccc1NS(=O)(=O)c1ccc2[nH]cc(C(=O)N(C)Cc3ccco3)c(=O)c2c1	none
O=C(NCc1ccccc1Cl)C1CCCN(C(=O)Nc2ccc(F)cc2)C1 (stereo not drawn)	DT40 TDP1 CPT inconclusive
CCO[C@@H]1OC(C(=O)Nc2ccccc2)=C[C@H](c2ccc(C(F)(F)F)cc2)[C@H]1CCCO	DT40 TDP1 CPT inconclusive, TDP1 cell noCPT inconclusive
Cc1ccc(NC(=O)C2CCCN(S(=O)(=O)c3ccc(F)cc3)C2)cc1 (stereo not drawn)	DT40 TDP1 CPT 23.1µM, TDP1 cell noCPT 16.4µM (no result: HT1080NT lethal, HT1080 IDH1KD tx, IL-1B inflam inh)
Cc1cccc(-n2ncc3c2CCCC3NC(=O)c2ccc[n+]([O-])c2)c1C (stereo not drawn)	DT40 TDP1 CPT 12µM, TDP1 cell noCPT inconclusive
Cc1cc(C)c2c(n1)SCC(=O)N2CC(=O)Nc1ccc(Br)c(C)c1	TDP1 cell noCPT inconclusive
CCc1ccc(NC(=O)CNS(=O)(=O)c2c(C)noc2C)cc1	TDP1 cell noCPT inconclusive
Cc1ccc(CN(C)C(=O)CN2C(=O)NC3(CCCc4ccccc43)C2=O)c(C)c1 (stereo not drawn)	DT40 TDP1 CPT inconclusive, TDP1 cell noCPT 20.6µM
Cc1ccccc1N(CC(=O)NC1CCCC1)C(=O)c1oc(C(C)(C)C)cc1C	DT40 TDP1 CPT 16µM, TDP1 cell noCPT 14µM, IL-1B inflam inh inconclusive
Nc1cccc(-c2c[nH]c3ncc(-c4cccnc4)cc23)c1	DT40 TDP1 CPT 8.2µM, TDP1 cell noCPT 21µM, IL-1B inflam inh -55
CC(C)CC(OC(=O)c1ccco1)C(=O)NC1CCCC1 (stereo not drawn)	none
CCCCn1c(=NC(=O)c2ccco2)c(C(=O)OCC)cc2c(=O)n3cccc(C)c3nc21	DT40 TDP1 CPT inconclusive, TDP1 cell noCPT 13µM
CCN(C(=O)CC(C)C)c1nnc(Cn2nnc3ccccc32)s1	DT40 TDP1 CPT inconclusive, TDP1 cell noCPT 21µM
O=C(CSc1nnc(Cn2nnc3ccccc32)o1)Nc1ccc(Cl)cc1	none
COc1cc2nc(CN(C)Cc3ccc(Cl)cc3)[nH]c(=O)c2cc1OC	DT40 TDP1 CPT inconclusive, TDP1 cell noCPT 26µM
O=C(c1ccco1)N1CCN(/C(=N/S(=O)(=O)c2cccs2)c2ccccc2Cl)CC1	none
CC(C)C[C@H](NC(=O)c1[nH]cnc1C(=O)N[C@@H](C)c1ccccc1)C(=O)OC(C)(C)C	DT40 TDP1 CPT inconclusive, HT1080NT lethal inconclusive, TDP1 cell noCPT inconclusive, HT1080 IDH1KD tx inconclusive
O=C(N/N=C/c1c(O)ccc2ccccc12)c1ccc(Br)o1	DT40 TDP1 CPT 5.2µM, HT1080NT lethal inconclusive, TDP1 cell noCPT 4.6µM, HT1080 IDH1KD tx 5.8µM
CCOC(=O)c1ccccc1NC(=O)N(C)CCc1c(C)nn(CC)c1C	DT40 TDP1 CPT 21µM, TDP1 cell noCPT 16µM (no result: HT1080NT lethal, HT1080 IDH1KD tx, IL-1B inflam inh)
CCOc1ccccc1C(=O)Nc1nnc(SCC(=O)Nc2cc(C)on2)s1	HT1080 IDH1KD tx inconclusive
COCCn1c(N)c(C(=S)NC(=O)c2cccs2)c(=O)[nH]c1=O	DT40 TDP1 CPT 10.3µM, TDP1 cell noCPT inconclusive
CCOc1ccc(NC(=O)CCNC(=O)Cn2cnc3ccccc3c2=O)cc1	none
CC1(C(=O)Nc2ccc3c(c2)OCO3)CCN1Cc1csc2ccccc12 (stereo not drawn)	DT40 TDP1 CPT 23µM, TDP1 cell noCPT inconclusive, HT1080 IDH1KD tx inconclusive, IL-1B inflam inh inconclusive
